The AC50 is the concentration at which the activity in the assay is half-maximal.

Read-out in assay [1]: urokinase plasminogen activator (uPA), PLAU (gene 5328)
Put plainly: BSK_KF3CT_uPA: BioMAP Diversity Plus: KF3CT Assay for urokinase plasminogen activator (uPA) Biomarker Activity (AID 2283075). The settings on record: primary human keratinocytes with fibroblasts; actives raise or lower the signal. The essentials:
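ELISA readout of uPA, analyzed for signal gain or loss relative to DMSO, from a human primary keratinocyte–foreskin fibroblast co-culture measured 24 h after chemical treatment.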

Read-out in assay [2]: CD40, CD40 (gene 958)
Put plainly: BSK_LPS_CD40: BioMAP Diversity Plus: LPS Assay for CD40 Biomarker Activity (AID 2283076). As to conditions: primary human HUVEC with PBMC; actives raise or lower the signal. In a few lines:
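Primary human umbilical vein endothelial cells co-cultured with peripheral blood mononuclear cells, LPS-stimulated, were dosed with chemical and read 24 h later. CD40 levels were measured by ELISA and fitted bidirectionally against DMSO as negative control and baseline.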

Read-out in assay [3]: E-selectin (Homo sapiens) (UniProt P16581)
Put plainly: BSK_LPS_Eselectin: BioMAP Diversity Plus: LPS Assay for Eselectin Biomarker Activity (AID 2283077). As to conditions: primary human HUVEC with PBMC; actives raise or lower the signal. The essentials:
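Human umbilical vein endothelial cells co-cultured with peripheral blood mononuclear cells under LPS stimulation; E-selectin measured by ELISA 24 h after chemical dosing. Activity fitted bidirectionally against DMSO as negative control and baseline.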

Read-out in assay [4]: Interleukin-8 (IL8), CXCL8 (gene 3576)
Put plainly: BSK_LPS_IL8: BioMAP Diversity Plus: LPS Assay for Interleukin-8 (IL8) Biomarker Activity (AID 2283078). As to conditions: primary human HUVEC with PBMC; actives raise or lower the signal. The essentials:
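Human umbilical vein endothelial cells co-cultured with PBMC were stimulated with LPS; IL-8 levels were measured by ELISA 24 h after chemical dosing. Activity was fitted bidirectionally against DMSO as negative control and baseline.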

Assay [5] can be described thus: BSK_LPS_SRB: Viability Assessment in the BioMAP Diversity Plus: LPS Assay (AID 2283079).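 Note: total protein by sulforhodamine B absorbance as a cytotoxicity measure; measured one day after compound addition; fitted in both directions against DMSO so loss or gain of signal counts.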 The settings on record: primary human HUVEC with PBMC. In a few lines: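 Human umbilical vein endothelial cells co-cultured with PBMC (LPS system) were dosed for 24 h. Total protein was stained with 0.1% sulforhodamine B after 10% TCA fixation, read at 560 nm, and fitted bidirectionally against DMSO baseline.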

Read-out in assay [6]: Interleukin-1 alpha (IL1a), IL1A (gene 3552)
The assay is described as follows: BSK_LPS_IL1a: BioMAP Diversity Plus: LPS Assay for Interleukin-1 alpha (IL1a) Biomarker Activity (AID 2283080). As to conditions: primary human HUVEC with PBMC; actives raise or lower the signal. The essentials: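 Human umbilical vein endothelial cells co-cultured with peripheral blood mononuclear cells were LPS-stimulated and exposed to test chemicals for 24 h. IL-1 alpha was quantified by ELISA, with bidirectional curve fitting against DMSO as the negative control and baseline.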

Read-out in assay [7]: Monocyte Chemoattractant Protein-1 (MCP1), CCL2 (gene 6347)
The assay is described as follows: BSK_LPS_MCP1: BioMAP Diversity Plus: LPS Assay for Monocyte Chemoattractant Protein-1 (MCP1) Biomarker Activity (AID 2283081). As to conditions: primary human HUVEC with PBMC; actives raise or lower the signal. In a few lines: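 HUVEC plus PBMC co-culture (human primary cells, LPS system) exposed to test chemical for 24 h; MCP-1 measured by ELISA. Bidirectional curve fitting against DMSO baseline; parallel SRB total-protein staining flags overt cytotoxicity.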

The nature of assay [8]: BSK_LPS_PGE2: BioMAP Diversity Plus: LPS Assay for Prostaglandin E2 (PGE2) Biomarker Activity (AID 2283082).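 For AC50: secreted prostaglandin E2 measured by ELISA in LPS-stimulated co-culture.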 The settings on record: primary human HUVEC with PBMC; actives raise or lower the signal. The essentials:
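LPS-activated HUVEC/PBMC co-culture; cmpd dosed, 24 h; PGE2 by ELISA; bidirectional fit vs DMSO; SRB (0.1%, TCA-fixed, 560 nm) in parallel plates for overt cytotox.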

Read-out in assay [9]: Macrophage colony-stimulating factor (MCSF), CSF1 (gene 1435)
Put plainly: BSK_LPS_MCSF: BioMAP Diversity Plus: LPS Assay for Macrophage colony-stimulating factor (MCSF) Biomarker Activity (AID 2283083). As to conditions: primary human HUVEC with PBMC; actives raise or lower the signal. In a few lines: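 Human umbilical vein endothelial cells co-cultured with peripheral blood mononuclear cells were exposed to compound for 24 h. M-CSF levels were measured by ELISA, and bidirectional curve fitting used DMSO as the negative control and baseline.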

Read-out in assay [10]: Tissue Factor, F3 (gene 2152)
The assay is described as follows: BSK_LPS_TissueFactor: BioMAP Diversity Plus: LPS Assay for Tissue Factor Biomarker Activity (AID 2283084). As to conditions: primary human HUVEC with PBMC; actives raise or lower the signal. The essentials:
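Human umbilical vein endothelial cells co-cultured with peripheral blood mononuclear cells were dosed and stimulated with LPS. Cell-surface CD142 was quantified by ELISA at 24 h. Activity was fitted bidirectionally against DMSO baseline.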

Read-out in assay [11]: Tumor necrosis factor (Homo sapiens) (UniProt P01375)
Put plainly: BSK_LPS_TNFa: BioMAP Diversity Plus: LPS Assay for Tumour Necrosis Factor alpha (TNFa) Biomarker Activity (AID 2283085). The settings on record: primary human HUVEC with PBMC; actives raise or lower the signal. In a few lines:
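Read-out is ELISA of TNFa in primary human endothelial cell–PBMC co-cultures at 24 h after compound. Activity in either direction was fitted against DMSO.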

Read-out in assay [12]: Vascular cell adhesion molecule 1 (VCAM1), VCAM1 (gene 7412)
The assay is described as follows: BSK_LPS_VCAM1: BioMAP Diversity Plus: LPS Assay for Vascular cell adhesion molecule 1 (VCAM1) Biomarker Activity (AID 2283086). As to conditions: primary human HUVEC with PBMC; actives raise or lower the signal. The essentials: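 HUVEC + PBMC co-culture, LPS system; compound 24 h; VCAM-1 by ELISA; bidirectional fit vs DMSO control; parallel SRB (0.1%, TCA-fixed, 560 nm) for cytotoxicity.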

Read-out in another assay: CD38, CD38 (gene 952)
The assay is described as follows: BSK_SAg_CD38: BioMAP Diversity Plus: SAg Assay for CD38 Biomarker Activity (AID 2283087). The settings on record: primary human HUVEC with PBMC; actives raise or lower the signal. In a few lines:
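Human HUVEC plus PBMC co-culture stimulated with superantigen; CD38 measured by ELISA 24 h after chemical dosing. Fluorescence read-out, bidirectional fit against DMSO; cytotoxicity tracked in parallel by SRB and Alamar Blue.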

Read-out in assay [13]: CD40, CD40 (gene 958)
The assay is described as follows: BSK_SAg_CD40: BioMAP Diversity Plus: SAg Assay for CD40 Biomarker Activity (AID 2283088). The settings on record: primary human HUVEC with PBMC; actives raise or lower the signal. The essentials: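 Human umbilical vein endothelial cells co-cultured with PBMC; CD40 levels measured by ELISA with fluorescence read-out 24 h after chemical dosing. Gain or loss of signal fitted bidirectionally against DMSO baseline.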

Read-out in another assay: CD69, CD69 (gene 969)
Put plainly: BSK_SAg_CD69: BioMAP Diversity Plus: SAg Assay for CD69 Biomarker Activity (AID 2283089). As to conditions: primary human HUVEC with PBMC; actives raise or lower the signal. In a few lines:
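Endothelial/PBMC co-culture; chemical added; 24 h incubation; CD69 ELISA with fluorescence detection; bidirectional fit vs DMSO.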

Read-out in assay [14]: Monocyte Chemoattractant Protein-1 (MCP1), CCL2 (gene 6347)
Put plainly: BSK_SAg_MCP1: BioMAP Diversity Plus: SAg Assay for Monocyte Chemoattractant Protein-1 (MCP1) Biomarker Activity (AID 2283090). The settings on record: primary human HUVEC with PBMC; actives raise or lower the signal. The essentials:
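MCP-1 levels in the endothelial–PBMC SAg co-culture were quantified by ELISA at 24 h post-dosing; both increases and decreases versus DMSO scored. Cytotoxicity monitored by SRB total protein in parallel cultures.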

Read-out in assay [15]: E-selectin (Homo sapiens) (UniProt P16581)
The assay is described as follows: BSK_SAg_Eselectin: BioMAP Diversity Plus: SAg Assay for Eselectin Biomarker Activity (AID 2283091). The settings on record: primary human HUVEC with PBMC; actives raise or lower the signal. The essentials: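 HUVEC co-cultured with PBMC, compound dosed then read at 24 h; E-selectin measured by ELISA. Activity fitted bidirectionally against DMSO as negative control and baseline.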

Read-out in assay [16]: Monokine induced gamma interferon (MIG), CXCL9 (gene 4283)
The assay is described as follows: BSK_SAg_MIG: BioMAP Diversity Plus: SAg Assay for Monokine induced gamma interferon (MIG) Biomarker Activity (AID 2283092). The settings on record: primary human HUVEC with PBMC; actives raise or lower the signal. In a few lines: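 Measures CXCL9 protein by ELISA in a human vascular primary-cell co-culture (umbilical vein endothelium with PBMC) 24 h after chemical addition. Activity is scored up or down from the DMSO control.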

Assay [17] is described as follows: BSK_SAg_PBMCCytotoxicity: PBMC Cytotoxicity Assessment in the BioMAP Diversity Plus: SAg Assay (AID 2283093).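 Note: PBMC viability measured as Alamar Blue reduction fluorescence at 546/580 nm; fitted both ways against DMSO so a hit may be loss or gain of signal.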 As to conditions: primary human HUVEC with PBMC. In a few lines:
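Compound added to 75,000 PBMC/well for 1 h; SEB and TSST-1 then added at 20 ng/mL final each; 90 h incubation; Alamar Blue 6 h; read 546/580 nm ex/em. Activity fitted bidirectionally relative to DMSO baseline.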

Read-out in assay [18]: Interleukin-8 (IL8), CXCL8 (gene 3576)
Put plainly: BSK_SAg_IL8: BioMAP Diversity Plus: SAg Assay for Interleukin-8 (IL8) Biomarker Activity (AID 2283094). As to conditions: primary human HUVEC with PBMC; actives raise or lower the signal. The essentials:
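ELISA read-out of IL-8 in a primary human vascular co-culture (umbilical vein endothelium plus PBMC), taken 24 h after compound addition. Values derive from bidirectional fits against DMSO negative controls.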

The structures appear in SMILES notation. Calls of active or inactive are those of the source. Rule for the calls: active = hit-call score of the fitted dose curve at least 0.9, where 1 is the maximum; inactive = score below 0.9.

Sequence of E-selectin (Homo sapiens) (P16581 whole entry, looked up): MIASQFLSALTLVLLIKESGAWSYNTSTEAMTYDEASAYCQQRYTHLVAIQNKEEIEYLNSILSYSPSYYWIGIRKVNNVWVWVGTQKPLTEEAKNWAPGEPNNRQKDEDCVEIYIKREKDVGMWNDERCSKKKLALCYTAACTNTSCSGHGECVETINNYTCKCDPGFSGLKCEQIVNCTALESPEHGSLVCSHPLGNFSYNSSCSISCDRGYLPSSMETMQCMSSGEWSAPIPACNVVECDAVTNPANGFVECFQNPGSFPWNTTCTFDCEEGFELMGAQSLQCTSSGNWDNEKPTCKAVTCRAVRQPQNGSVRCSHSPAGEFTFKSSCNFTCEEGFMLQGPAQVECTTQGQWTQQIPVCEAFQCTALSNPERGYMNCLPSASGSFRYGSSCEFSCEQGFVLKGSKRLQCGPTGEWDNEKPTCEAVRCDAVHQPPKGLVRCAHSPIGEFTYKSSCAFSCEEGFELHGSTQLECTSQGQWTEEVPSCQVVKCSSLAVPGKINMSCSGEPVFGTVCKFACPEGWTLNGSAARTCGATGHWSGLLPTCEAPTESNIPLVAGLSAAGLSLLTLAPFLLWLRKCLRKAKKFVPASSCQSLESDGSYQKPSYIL
Sequence of Tumor necrosis factor (Homo sapiens) (P01375 whole entry, looked up): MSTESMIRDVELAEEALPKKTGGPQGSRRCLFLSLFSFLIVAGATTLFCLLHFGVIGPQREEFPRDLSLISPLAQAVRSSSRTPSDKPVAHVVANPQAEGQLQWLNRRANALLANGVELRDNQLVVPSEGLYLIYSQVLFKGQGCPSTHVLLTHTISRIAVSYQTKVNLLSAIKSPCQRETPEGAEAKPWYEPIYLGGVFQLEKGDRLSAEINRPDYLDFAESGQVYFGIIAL

Consider `CO[C@@H]1COCC[C@@H]1N[C@@H]1CC[C@@](C(=O)N2CCc3ncc(C(F)(F)F)cc3C2)(C(C)C)C1`, for which the outcome is “inactive” in assay [1]; “inactive” with CD40, CD40 (gene 958) [2]; “inactive” in assay [3]; “inactive” in assay [4]; “inactive” in [5]; “inactive” in assay [6]. The outcome in assay [7], in assay [8], in assay [9], in assay [10], in assay [11] and in [12] was inactive. The outcome in the assay with CD38, CD38 (gene 952) was “inactive”; with CD40, CD40 (gene 958) [13] it was “inactive”; in the assay with CD69, CD69 (gene 969), “inactive”; in assay [14] it was “inactive”; in [15], “inactive”; in assay [16], “inactive”. Moreover, the outcome in assay [17] and in assay [18] was inactive.
`CC1(C)C(=O)NC(=O)N1CO`: the outcome is “inactive” in assay [1]; “inactive” in the assay with CD40, CD40 (gene 958) [2]; “inactive” in [3]; “inactive” in [4]; “inactive” in assay [5]; “inactive” in assay [6]. In addition, the outcome was “inactive” in assay [7]; “inactive” in assay [9]; “inactive” in [10]; “inactive” in [11]; “inactive” in [12]; “inactive” with CD38, CD38 (gene 952). Further, the outcome with CD40, CD40 (gene 958) [13] was “inactive”; in the assay with CD69, CD69 (gene 969), “inactive”; in assay [14], “inactive”; in [15] it was “inactive”; in assay [16], “inactive”; in assay [18] it was “inactive”. Besides, the AC50 in [8] was 749 nM (active).
Turning to `CN(C)C(=O)NC1(c2ccccc2)CCN(CC[C@@]2(c3ccc(F)c(F)c3)CN(C(=O)c3ccccc3)CCO2)CC1`, the outcome in assay [1] was “inactive”; in the assay with CD40, CD40 (gene 958) [2] it was “inactive”; in assay [3], “inactive”; in [4], “inactive”; in assay [5], “inactive”; in [6] it was “inactive”. Further, the result in [7], in [8], in assay [9], in [10], in assay [11] and in [12] was inactive. For the same compound, the outcome with CD38, CD38 (gene 952) is “inactive”; in the assay with CD40, CD40 (gene 958) [13] it was “inactive”; in the assay with CD69, CD69 (gene 969) it was “inactive”; in assay [14], “inactive”; in assay [15], “inactive”; in assay [16], “inactive”. For the same compound, the result in assay [18] was inactive.
Consider `C/C=C/C=C/C(=O)O`, for which the outcome was “inactive” in [1]; “inactive” with CD40, CD40 (gene 958) [2]; “inactive” in [3]; “inactive” in [4]; “inactive” in assay [5]; “inactive” in assay [6]. The outcome in assay [7], in [8], in assay [9], in [10], in assay [11] and in assay [12] was inactive. The outcome is “inactive” with CD38, CD38 (gene 952); “inactive” in the assay with CD40, CD40 (gene 958) [13]; “inactive” with CD69, CD69 (gene 969); “inactive” in [14]; “inactive” in assay [15]; “inactive” in assay [16]. In addition, the result in [18] was inactive.

These data come from PubChem BioAssay (EPA / NIEHS).
